# GoLoco inh red: qHTS Assay for Inhibitors of RGS12 GoLoco Motif Activity (Red Fluorophore) | Guanine nucleotide-binding protein G(i) subunit alpha-1 (Homo sapiens), P63096 | Gai1:RGS12 GoLoco peptide FP, rhodamine, 10 min | Potency, µM (highest dose often 61.6 µM), without a hit: top-dose activity, negative = inhibition, actives largely listed as inhibitors | 230,000 compounds, 0.44% hits; active = well fitted inhibition curve with a large enough effect, not every such curve was filed as active; inactive = no such curve, though single readings can be large or run the other way; also: nearly all actives have a fitted effect of over 30% in size
# Target sequence (P63096 whole entry, looked up): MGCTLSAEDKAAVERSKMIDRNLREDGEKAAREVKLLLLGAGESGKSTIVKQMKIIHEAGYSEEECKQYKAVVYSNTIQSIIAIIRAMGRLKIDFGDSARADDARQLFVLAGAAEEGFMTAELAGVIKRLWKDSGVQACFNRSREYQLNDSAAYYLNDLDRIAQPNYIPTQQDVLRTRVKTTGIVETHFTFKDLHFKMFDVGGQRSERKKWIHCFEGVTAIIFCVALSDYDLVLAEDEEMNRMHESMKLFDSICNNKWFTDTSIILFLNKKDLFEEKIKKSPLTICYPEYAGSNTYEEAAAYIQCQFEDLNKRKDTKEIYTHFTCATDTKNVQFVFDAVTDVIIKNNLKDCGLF
# Tau fluor counter: Counterscreen qHTS for Inhibitors of Tau Fibril Formation, Fluorescence Polarization. tau K18 P301L Alexa594 fluorescence, heparin fibrillization. Potency, µM (highest dose often 57.7 µM), without a hit: top-dose activity change, negative = decrease. 280,000 compounds, 0.93% hits. AID 1463, 2008; also: nearly all actives have a fitted effect of over 55% in size
#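 Human tau K18 P301L (15 uM unlabeled, 0.24 uM Alexa 594-labeled) in 100 mM sodium acetate pH 7 with 20 uM heparin, 6 hr at 37 C. ThT 30 uM added, 1 hr ambient; Alexa 594 FP and total fluorescence read at 555/632 nm.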
# JMJD2E inh: qHTS Assay for Inhibitors of Human Jumonji Domain Containing 2E (JMJD2E); 230,000 compounds, 1.6% hits; JMJD2E catalytic domain, FDH-coupled NADH fluorescence (FDH is formaldehyde dehydrogenase); Potency, µM (doses to about 57.1 µM), for the others: top-dose activity change, negative = inhibition, hits mostly inhibitors; active = well fitted inhibition curve with a large enough effect, not every such curve was filed as active; inconclusive = small, poorly fitted or top-dose-only effect, or another doubt; inactive = no such curve, though single readings can be large or run the other way;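 also: 0% = wells with enzyme and -100% = buffer wells without enzyme; nearly all actives have a fitted effect of over 50% in size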
# Target sequence (B2RXH2 1-337 limits assumed): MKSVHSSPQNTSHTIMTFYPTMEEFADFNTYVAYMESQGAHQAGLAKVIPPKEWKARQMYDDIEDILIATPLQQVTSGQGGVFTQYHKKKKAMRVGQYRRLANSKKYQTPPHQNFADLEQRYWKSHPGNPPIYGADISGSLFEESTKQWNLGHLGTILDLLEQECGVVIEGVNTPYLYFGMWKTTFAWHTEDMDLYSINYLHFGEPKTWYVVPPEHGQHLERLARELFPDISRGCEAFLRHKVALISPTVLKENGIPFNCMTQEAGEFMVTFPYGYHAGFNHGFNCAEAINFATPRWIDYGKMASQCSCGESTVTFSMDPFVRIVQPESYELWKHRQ
# Tau ThT inhib: qHTS for Inhibitors of Tau Fibril Formation, Thioflavin T Binding; Potency, µM (series often up to 57.4 µM), without a hit: top-dose activity, negative = inhibition, hits mostly inhibitors; 270,000 compounds, 2.1% hits; Microtubule-associated protein tau (Homo sapiens), P10636; recombinant tau K18 P301L (four-repeat tau fragment), heparin-induced fibrillization, ThT fluorescence; AID 1460, 2008; also: nearly all actives have a fitted effect of over 55% in size
#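 Aggregation was driven by heparin (20 uM final) acting on recombinant tau […] bearing P301L in 100 mM sodium acetate pH 7; fibrils were detected with Thioflavin T.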
# Tau FP inhib: qHTS for Inhibitors of Tau Fibril Formation, Fluorescence Polarization; Potency, µM (series often up to 57.7 µM), for the others: at the top dose activity, negative = inhibition, usual class: inhibitors; 280,000 compounds, 0.39% hits; K18 P301L tau heparin fibrillization, Alexa594 FP, 6 h; also: nearly all actives have a fitted effect of over 55% in size
#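 Compound effects on tau fibrillization are measured by Alexa 594 fluorescence polarization (ex 555, em 632 nm). K18 P301L tau is used at 15 uM with 0.24 uM labeled tracer, and 20 uM heparin induces aggregation over 6 hr at 37 C.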
# * hit, by the source's call; ? = inconclusive; nt = no result given; ! = a repeat was not active; [ ] = dose if it differs, or a comment. Only some compounds are listed: those with a hit (about 3.4% of all), similar ones and a draw of the others. Unless noted, calls follow the shape of the dose curve; as a rule, active = well fitted curve in the direction sought with a large enough effect; inconclusive = small, poorly fitted or top-dose-only effect, or another doubt; inactive = no such curve, though single readings can be large; an effect the other way counts as inactive or inconclusive. Unless noted, % is scaled to controls: 0 for no effect and ±100 for the full control effect; potency is read from the fitted curve at half-maximal effect.
SMILES,GoLoco inh red,Tau fluor counter,JMJD2E inh,Tau ThT inhib,Tau FP inhib
C/C1=C2N=C(/C=C3N=C(/C(C)=C4\[N-]C(C)(C5N=C1C(C)(CCC(=O)NCC(C)OP(=O)([O-])O[C@H]1C(O)C(n6cnc7cc(C)c(C)cc76)O[C@@H]1CO)C5CC(N)=O)C(C)(CC(N)=O)C4CCC(N)=O)C(C)(CC(N)=O)C\3CCC(N)=O)C(C)(C)C/2CCC(N)=O.[CH2-]C1OC(n2cnc3c(N)ncnc32)C(O)C1O.[Co] (some centres undefined),21%,?,14µM*,10µM*,13µM*
Cc1ccc2nc(-c3ccccc3)cn2c1,-9%,-1%,?,-19%,-2%
CCN(CC)C(=O)c1ccc(/C=C/c2c[nH]c3ccccc23)[n+](C)c1,46%,2%,-20%,-18%,-3%
CCc1ccc(NC(=O)c2cc(=O)c3ccc(C)c(C)c3o2)cc1,nt,-20%,nt,-15%,-14%
Oc1ccc(CNc2ccc(F)cc2)c2cccnc12,1%,-20%,7.9µM*,?,5%
CCc1ccc(NC(=O)Cn2c(=O)n(CCCCC(=O)NCc3ccccc3Cl)c(=O)c3ccccc32)cc1,nt,?,nt,-10%,-16%
COc1cc(/C=N/Nc2nc(-c3ccc(S(=O)(=O)N(C)C)cc3)cs2)ccc1O,1%,13µM*[quencher],-12%,10µM*,3%
Cc1c(C(=O)N2CCCCCC2)c(S(=O)(=O)Nc2ccc(OC(F)(F)F)cc2)c(C)n1C,nt,0%,nt,6%,6%
CCOc1ccc(-c2cc(C(=O)NCc3ccccc3Cl)c3ccccc3n2)cc1,nt,-17%,nt,8%,-8%
COc1ccc(Cl)cc1NC(=O)CSc1nc(-c2ccccc2)c2ccccc2n1,nt,-21%,nt,5%,?
CC/C=C\C/C=C\C/C=C\CCCCCCCCCCCC(=O)O,-5%,4%,-4%,?,-3%
CCOc1cc(C(=O)NCC(c2ccc(N(C)C)cc2)N2CCOCC2)cc(OCC)c1OCC (centres undefined),nt,-10%,nt,-13%,6%
Cc1cccc(N/N=C/c2ccc(O)c(O)c2O)c1,-6%,?,3.2µM*,10µM*,16µM*
Cc1ccc(NC(=O)NCCc2c(C)nn(C)c2C)c(Cl)c1,nt,4%,nt,3%,0%
N#Cc1nc(-c2cccs2)oc1NCc1ccc(Cl)cc1,3%,18µM*[quencher],?,-10%,?
O=C1NNC(c2ccccc2)=N/C1=C\c1ccco1,38%,?,-14%,18µM*,?
COc1cc(Nc2nc(SCc3ccccc3Cl)nc3ccccc23)cc(OC)c1,nt,?,nt,?,11µM*
CCCCCOc1ccc(CSCCNC(=S)Nc2ccccc2)cc1,8%,?,-10%,-13%,13µM*
COc1cc(NC(=O)CC2C(=O)N(c3ccc(Cl)cc3)C(=O)N2Cc2cccs2)cc(OC)c1 (centres undefined),nt,?,nt,-2%,?
COc1cc([N+](=O)[O-])cc(/C=N/NC(=O)c2cc(-c3ccccc3)nc3ccccc23)c1O,18%,?,22µM*,16µM*,13%
Nc1cc([N+](=O)[O-])ccc1Nc1ccccc1,19%,?,-3%,16µM*,?
CCOc1ccc2c(c1)-c1c(ssc1=S)C(C)(C)N2,10%,13µM*[quencher],-3%,13µM*,-2%
COc1cc(-c2nc(Cc3c(F)cccc3Cl)no2)cc(OC)c1OC,-7%,16µM*[quencher],?,?,-14%
Cc1nc2c(C)cccc2cc1C(=O)N/N=C/c1ccc(N(C)C)cc1,-18%,?,-25%,10µM*,0%
CCOC(=O)c1ccccc1NC(=O)CSc1ccc(-c2sc(-c3ccccc3)nc2C)nn1,nt,-13%,nt,2%,-4%
SMILES,GoLoco inh red,Tau fluor counter,JMJD2E inh,Tau ThT inhib,Tau FP inhib
O=C(Nc1ccc(C(=O)O)cc1)Nc1cccc([N+](=O)[O-])c1,6%,-25%,4%,-17%,-6%
c1ccc(-c2cn3c(n2)-c2ccccc2C3)cc1,2%,-9%,3.2µM*,?,4%
CCOc1ccc(-c2nc3c(C#N)c[nH]n3c2NC2CCCC2)cc1,nt,-12%,nt,-13%,3%
Cc1c(CN2CCCC(C)C2)c(O)n(CCO)c(=O)c1C#N (centres undefined),9%,-2%[2.34 µM],14%,-4%,4%
COc1cc(-c2nc3ccccn3c2/N=C/c2cccc(OC)c2O)ccc1O,-16%,-29%,232%,?,?
CC(=O)c1cc2c(cc1NC(=O)c1cnn(-c3ccc(C)cc3)c1-n1cccc1)OCO2,nt,-11%,nt,3%,1%
O=C(N/N=C/c1ccc(O)c([N+](=O)[O-])c1)C1CC1(c1ccccc1)c1ccccc1 (centres undefined),8%,?,?,14µM*,7%
CC1=NC(=O)C(N=Nc2ccccc2)N1c1ccccc1 (centres undefined),6%,-12%,-1%,?,?
Fc1ccc(-c2nc3cnccn3c2NC2CCCC2)cc1,10%,-8%,-7%,-7%,-6%[2.34 µM]
CCOc1ccc(S(=O)(=O)NCC(c2ccc(N(C)C)cc2)N2CCCC2)cc1 (centres undefined),nt,-14%,nt,-16%,-5%
Cc1cc(C)c2c(c1)/C(=C/C(=O)c1ccc(Br)s1)C(=O)N2,12%,20µM*[quencher],1%,28µM*,-13%
COC(=O)C(N)Cc1ccc(O)c(O)c1 (centres undefined),-1%,-13%,14µM*,?,1%
CC(C)c1cc(Nc2cccc(O)c2)cc(C(C)C)c1O,4%,?,0%,32µM*,?
COc1ccc(Nc2c3c(nc4ccc(NC(=O)c5cc(Cl)ccc5OC)cc24)CCCC3)cc1OC,nt,?,nt,7.1µM*,-6%
O=C(CC1C(=O)N(c2ccccc2)C(=O)N1Cc1ccc(F)cc1)Nc1cccc(F)c1 (centres undefined),nt,-19%,nt,13%,-3%
C=CCN=c1scc(-c2ccco2)n1/N=C/c1ccc(O)c(O)c1O,18%,7.9µM*[quencher],11µM*,6.3µM*,?
CC1=C(C#N)C2(O)C(=O)c3ccccc3C2(O)N1 (centres undefined),1%,-1%,8%,-16%,-7%
CC(C)(C)c1ccc(C(=O)Nc2ccc(C=C(C#N)C#N)cc2)cc1,6%,-9%,11µM*,?,?
CCCc1ccc(C2Sc3ccccc3NC3=C2C(=O)c2ccccc23)cc1 (centres undefined),nt,3.2µM*[quencher],nt,?,?
Cc1oc2ncn(CC(C)C)c(=O)c2c1C(=O)NCCc1ccc(Cl)cc1,nt,-10%,nt,-2%,-5%
CCC(C)C(=O)N1c2ccccc2C(=C2SC(C(=O)OC)=C(C(=O)OC)S2)C(=S)C1(C)C (centres undefined),-5%,?,-11%,4µM*,?

# Source: PubChem (National Center for Advancing Translational Sciences (NCATS))
